Assay outcomes: PubChem BioAssay, several laboratories
FadD28 binding = inhibitors of FadD28 bisubstrate probe binding, primary screen, biochemical, fluorescence polarization, single point. inhibition, % at 12.5 µM. AID 588549, 2011. Mycobacterium tuberculosis FadD28 fatty-acid-AMP ligase. 360,000 compounds, 0.22% hits; in the data active means inhibition above about 8.5%, passing the limit was not always enough
Rv3671c protease = Rv3671c serine protease inhibitors, primary screen, biochemical, fluorescence polarization, M. tuberculosis H37Rv; P9WHR9; inhibition, % at 5.96 µM; 320,000 compounds, 0.048% hits; in the data active means inhibition above about 38%;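 further: extracellular domain of Rv3671c used as enzyme; 0% = enzyme with DMSO and 100% = no enzyme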
TcdB inh = TcdB glycohydrolase inhibitors, primary screen, biochemical, single point, plate reader; Toxin B (Clostridioides difficile), P18177; TcdB glycohydrolase enzymatic assay; inhibition, % at 9.99 µM; 350,000 compounds, 0.24% hits; AID 652162, 2013; in the data active means inhibition above about 10%
RecA intein inh = Mtb RecA intein splicing inhibitors, primary screen, biochemical, fluorescence, HTS; cell-free RecA intein splicing; inhibition, % (no concentration beside the values); 290,000 compounds, 0.75% hits; AID 2221, 2009; in the data active means inhibition above about 30%;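 further: 0% = vehicle wells and 100% = reference inhibitor control wells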
Mtb BioA inh = M. tuberculosis BioA enzyme inhibitors, primary screen, biochemical, plate reader, single point, HTS | 7,8-diaminopelargonic acid synthase BioA (Mycobacterium tuberculosis) | purified M. tuberculosis BioA enzyme | inhibition, % at 9.99 µM | 360,000 compounds, 0.096% hits | AID 602481, 2012; in the data active means inhibition above about 40%
UGM FP inh = M. tuberculosis UGM enzyme inhibitors, primary screen, biochemical, fluorescence polarization, single point; UDP-galactopyranose mutase (Mycobacterium tuberculosis (strain ATCC 25618 / H37Rv)), …; purified UGM, fluorescence polarization probe displacement; inhibition, % at 10 µM; 320,000 compounds, 0.06% hits; AID 504406, 2011; in the data active means inhibition above about 10%, passing the limit was not always enough
Target sequence (P9WIQ1 whole entry, looked up): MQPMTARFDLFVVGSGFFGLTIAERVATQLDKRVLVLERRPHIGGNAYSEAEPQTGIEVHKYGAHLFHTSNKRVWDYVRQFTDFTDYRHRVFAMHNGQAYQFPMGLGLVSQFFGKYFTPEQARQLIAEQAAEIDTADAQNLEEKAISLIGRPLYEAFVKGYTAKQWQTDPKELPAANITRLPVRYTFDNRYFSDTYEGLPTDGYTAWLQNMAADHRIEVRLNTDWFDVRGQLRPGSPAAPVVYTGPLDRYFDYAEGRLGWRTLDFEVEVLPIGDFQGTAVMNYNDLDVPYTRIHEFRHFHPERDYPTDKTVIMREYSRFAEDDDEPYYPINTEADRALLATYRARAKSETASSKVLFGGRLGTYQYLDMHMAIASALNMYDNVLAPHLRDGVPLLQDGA
* marks the source's active call; other numbers are inactive results; x = not tested or not shown. Compounds with a hit are over-represented: about 0.97% of the library has one in this group of screens.

SMILES | FadD28 binding | Rv3671c protease | TcdB inh | RecA intein inh | Mtb BioA inh | UGM FP inh
CCCCn1c(CN2CCN(C(=O)c3ccco3)CC2)nc2c1c(=O)n(C)c(=O)n2C | -2.3 | 1.0 | 10.3* | -1.9 | 1.2 | -1.7
C=CCOc1ccc(CNc2ccc3[nH]c(=O)[nH]c3c2)cc1OC | 1.4 | x | -1.0 | x | x | x
O=C(COC(=O)c1ccc(O)cc1O)Nc1cccc2ccccc12 | 12.0* | -12.5 | 7.4 | x | -0.5 | -1.8
Cc1ccc(NC(=O)c2ncn(CCCNCc3ccccc3)n2)cc1C | -4.2 | x | 1.3 | x | 0.9 | x
CC(C)NC(=O)N(C)C[C@@H]1Oc2ncc(C#CC3CC3)cc2C(=O)N([C@H](C)CO)C[C@@H]1C | x | x | -0.3 | x | -2.2 | x
COc1ccc(C)cc1NC(=O)C(OC(=O)C1=NNC(=O)CC1)c1ccccc1 (stereo unspecified) | -1.7 | 9.4 | 12.7* | x | -2.8 | -0.5
COc1ccc(NC(=O)N(C)C[C@@H]2OCCCC[C@H](C)Oc3ccc(NS(=O)(=O)c4ccc(OC)cc4)cc3C(=O)N([C@H](C)CO)C[C@H]2C)cc1 | x | x | -8.4 | x | x | x
Cc1cc(C(=O)COc2cccc3cccnc23)c(C)n1C | -1.3 | -2.9 | x | -3.5 | -14.1 | 16.3*
O=C(C1CCOCC1)N1CC(=O)N2[C@H](C1)[C@H](c1ccc(C#CC3CCCCC3)cc1)[C@@H]2CO | x | x | -6.4 | x | x | x
Cc1cccc(NC(=O)c2ccc(N3CCOCC3)c([N+](=O)[O-])c2)n1 | -0.9 | 1.2 | 13.1* | -1.0 | -1.8 | 2.5
CCOC(=O)N1CCC2(CC1)C(C#N)=C(N)Oc1n[nH]c(CSc3ccc(C)cc3)c12 | -7.6 | 4.7 | x | 50.5* | -0.2 | 1.2
COc1cc(/C=N/Nc2ccccn2)ccc1O | -1.0 | -2.4 | 16.4* | -4.1 | x | -2.9
NC(=O)c1ccc2c(=O)c(O)c(-c3cc(Cl)c(N)c(Cl)c3)[nH]c2c1 | -5.8 | 17.3 | 12.6* | -21.6 | 0.2 | -0.9
C[C@H]1CN([C@@H](C)CO)S(=O)(=O)c2ccc(-c3ccncc3)cc2O[C@H]1CN(C)Cc1ccc(Oc2ccccc2)cc1 | x | x | 12.4* | x | -0.9 | x
O=C1Cc2cc(S(=O)(=O)NCc3ccccc3Cl)cc3c2N1CCC3 | -1.8 | -12.7 | 11.3* | 4.0 | -0.4 | -0.7
COc1ccc(NC(=O)CSc2nncs2)cc1S(N)(=O)=O | -0.6 | 5.2 | 0.5 | 0.1 | x | -2.1
CCOC(=O)c1cnc2ccc(C)cc2c1Sc1ccc(F)cc1 | -3.0 | 10.8 | x | 66.6* | -1.2 | 4.4
O=C(Cc1cccnc1)N[C@@H]1CC[C@@H](CCn2cc(-c3ccccc3F)nn2)O[C@@H]1CO | x | x | -0.2 | x | -3.4 | x
Cc1sc(NC(=O)/C=C/C(=O)O)c(C(N)=O)c1-c1ccc(C(C)(C)C)cc1 | 0.6 | 2.6 | x | 61.3* | x | 1.1
Cc1ccc(S(=O)(=O)N(C)C[C@H]2Oc3ncc(-c4ccccc4)cc3C(=O)N([C@@H](C)CO)C[C@H]2C)cc1 | x | x | 0.2 | x | 0.6 | x
Cn1nc([N+](=O)[O-])c(C(C#N)c2ccccn2)c(Cl)c1=O (stereo unspecified) | 0.8 | -6.9 | -1.0 | 46.1* | x | -1.5
CN(C)Cc1cn(CC[C@H]2CC[C@@H](NS(=O)(=O)c3ccccc3)[C@@H](CO)O2)nn1 | x | x | 0.3 | x | 2.5 | x
C[C@H]1CCCCO[C@@H](CN(C)C(=O)Nc2ccc(C(F)(F)F)cc2)[C@@H](C)CN([C@@H](C)CO)C(=O)c2cc(NC(=O)NC3CCCCC3)ccc2O1 | x | x | 0.0 | x | 1.5 | x
CSc1nc(N)c2c(n1)OC(N)=C(C#N)C2c1cccnc1 (stereo unspecified) | 0.2 | -1.9 | -4.8 | 1.5 | x | -0.8
c1ccc(C2=Nn3c(Cn4nnc5ccccc54)nnc3SC2)cc1 | -0.8 | -0.5 | 3.4 | 1.6 | 5.5 | 1.0
SMILES | FadD28 binding | Rv3671c protease | TcdB inh | RecA intein inh | Mtb BioA inh | UGM FP inh
CO[C@@H]1CN(C)C(=O)c2ccc(NC(C)=O)cc2OC[C@@H](C)N(C(=O)c2ccccn2)C[C@H]1C | x | x | -6.0 | x | -3.1 | x
CC(=O)Oc1cc2c(cc1Cl)C1(CC(c3ccccc3Cl)O2)CC(C)(C)NC(=S)N1 (stereo unspecified) | -6.8 | 17.6 | x | 44.7* | 4.9 | -1.0
O=C(CCl)Nc1cn(-c2ccccc2)nc1-c1ccccc1 | -3.7 | -2.9 | 1.6 | 40.2* | 0.2 | -1.4
CNC(=O)C[C@H]1CC[C@H]2[C@@H](COc3ccc(NC(=O)Nc4ccc(C)cc4)cc3C(=O)N2C)O1 | x | x | -0.3 | x | -1.8 | x
C[C@@H]1CN([C@@H](C)CO)C(=O)c2cc(NC(=O)Nc3ccc4c(c3)OCO4)ccc2O[C@@H](C)CCCCO[C@@H]1CN(C)S(=O)(=O)c1cn(C)cn1 | x | x | -1.5 | x | 1.5 | x
O=C(CCCN1C(=O)c2cccc3cccc(c23)C1=O)N1CCN(c2ccccc2O)CC1 | -1.5 | 2.0 | x | -5.0 | x | -3.4
N[C@@H](Cc1cc(I)c(O)c(I)c1)C(=O)O | 10.0* | -6.5 | 0.2 | -2.9 | 2.4 | 0.9
CN(C(=O)COC(=O)CNC(=O)c1ccccc1Cl)c1ccccc1 | -3.5 | 3.4 | 14.9* | 0.6 | x | -1.0
COc1ccc(C(=O)NC(C(=O)NCc2ccccc2OC)C(C)C)cc1 (stereo unspecified) | -4.9 | 2.3 | 14.7* | 1.4 | x | -0.6
COc1ccc(CN2C(=O)C(Cc3ccccc3)Nc3ncnc(N4CCc5ccccc5C4)c32)cc1 (stereo unspecified) | x | -7.5 | x | 34.7* | x | 2.4
Cc1cccc(C)c1NS(=O)(=O)c1cc2c3c(c1)CC(=O)N3CCC2 | -0.6 | -12.7 | -0.5 | -1.5 | 0.1 | 0.2
COc1ccc2c3c(n(C)c2c1)[C@@H](CO)N(C(=O)CC1CC1)CC31CCN(Cc2ccncc2)CC1 | x | x | 1.5 | x | x | x
CCCCS/C(=C(/C#N)C(N)=O)c1cc2c([nH]1)CCCC2 | -0.8 | -7.3 | x | 35.7* | 1.9 | 0.7
CNC[C@H]1OCCCC[C@@H](C)Oc2ccc(NC(=O)Nc3ccc4c(c3)OCO4)cc2C(=O)N([C@H](C)CO)C[C@@H]1C | x | x | 0.2 | x | -2.9 | x
Cc1ccc(S(=O)(=O)/N=C2/NC(=O)/C(=C/c3ccc(Br)o3)S2)cc1 | 3.0 | -14.9 | x | -5.0 | x | 2.4
Cc1ccc(SCc2[nH]nc3c2C2(C(=O)Nc4ccc([N+](=O)[O-])cc42)C(C#N)=C(N)O3)cc1 (stereo unspecified) | -3.6 | -2.9 | x | 12.5 | 5.0 | 0.2
CC1CC(=O)N(c2ccc(NCCc3ccc(O)cc3)c([N+](=O)[O-])c2)C1=O (stereo unspecified) | 0.1 | -1.3 | 12.1* | 0.5 | 4.4 | 0.4
O=C(NC(=S)Nc1cc([N+](=O)[O-])ccc1O)c1ccc2c(c1)OCO2 | 13.3* | 10.8 | 1.5 | -0.3 | 0.0 | -0.4
CCCn1nc([N+](=O)[O-])c(C(C#N)c2nc3ccccc3o2)c(Cl)c1=O (stereo unspecified) | 15.1* | 14.0 | x | 5.1 | x | 4.0
